Experiment [1] is described as follows: qHTS assay to identify small molecule agonists of the RXR signaling pathway - cell viability counter screen (AID 1159529). Note: nearly all actives have a fitted effect of over 50% in size. Note: potency is the fitted concentration of half-maximal effect. A digest of the protocol: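 CellTiter-Glo luminescence gave viability in the wells also read for beta-lactamase. Cells (RXR-alpha-UAS-bla HEK 293T, 2% charcoal-stripped FBS medium) had 5 hr plating, then 16 hr compound exposure at 37 C; tetraoctyl ammonium bromide served as positive control.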

Experiment [2] can be described thus: qHTS assay to identify small molecule antagonists of the retinoid acid receptor (RAR) signaling pathway - cell viability counter screen (AID 1159551). Note: nearly all actives have a fitted effect of over 35% in size. A digest of the protocol: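 C3RL4 RARE-luciferase cells, 1,000/well, incubated overnight, then dosed with compound plus 1 uM retinol (final). After 6 hr at 37 C, viability read by CellTiter-Glo ATP luminescence following 30 min at room temperature.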

Experiment [3] is described as follows: qHTS assay to identify small molecule antagonists of the retinoic acid receptor (RAR) signaling pathway (AID 1159552; note: nearly all actives have a fitted effect of over 50% in size; note: potency is the fitted concentration of half-maximal effect). A digest of the protocol:
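Luminescent RARE reporter read-out in C3RL4 cells: 6 hr co-treatment at 37 C of test compounds with retinol at 1 uM final. Cells plated overnight beforehand; luciferase reagent incubated 30 min at room temperature before reading.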
For orientation: Quantitative high-throughput screening tests each substance at several concentrations.

Experiment [4] in a line: qHTS assay to identify small molecule antagonists of the estrogen related receptor (ERR) signaling pathway - cell viability counter screen (AID 1224818). Put shortly:
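ERR cells, 2,000 per well, compound added after 6 h and incubated 17.5 h at 37 C. Viability read by CellTiter-Fluor fluorescence after a further 30 min at 37 C.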

A short description of experiment [5]: qHTS assay to identify small molecule antagonists of the estrogen related receptor (ERR) signaling pathway (AID 1224819;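 note: luminescence from an ERR-driven luciferase reporter measured with One-Glo reagent; nearly all actives have a fitted effect of over 50% in size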). Put shortly: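 ERR reporter cell line (NTP) plated at 2,000 cells/well, settled 6 h at 37C/5% CO2, then exposed to LOPAC compounds for 18 h at 37C. One-Glo luciferase luminescence read after 30 min at room temperature.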
Experiment [6] can be described thus: qHTS assay to identify small molecule agonists of the estrogen related receptor (ERR) signaling pathway (AID 1224820). Put shortly: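 Cells: ERR line from NTP, 2,000/well. Pre-incubation 6 h, 37 C/5% CO2. Compound (DMSO) pin transfer, 18 h 37 C. One-Glo, 30 min RT, luminescence.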
Experiment [7] has as its system estrogen-related receptor alpha (ERRalpha) with PGC-1alpha coactivator, human. The experiment can be described thus: qHTS assay to identify small molecule antagonists of the estrogen related receptor signaling pathway with the pleiotropic PPARgamma coactivator (PGC) (AID 1224821; calls by dose curve;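 note: lower luminescence signal means antagonism of PGC/ERR signalling; nearly all actives have a fitted effect of over 50% in size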). A digest of the protocol:
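Luminescent read-out (One-Glo, 30 min at room temperature) following 18 h treatment of PGC/ERR cells at 37 C with compounds delivered in DMSO. Cells had settled 6 h at 37 C/5% CO2 before dosing.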

The nature of experiment [8]: qHTS assay to identify small molecule antagonists of the estrogen related receptor signaling pathway with the pleiotropic PPARgamma coactivator (PGC) cell viability counter screen (AID 1224822). A digest of the protocol: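 PGC/ERR cells rested 6 h, then compound-treated 17.5 h at 37 C. CellTiter-Fluor added for 30 min at 37 C, viability measured by fluorescence intensity.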

A short description of experiment [9]: qHTS assay to identify small molecule agonists of the estrogen related receptor signaling pathway with the pleiotropic PPARgamma coactivator (PGC) (AID 1224823). Put shortly: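 Steps: plate PGC/ERR cells at 2,000 cells/well; incubate 6 h, 37 C/5% CO2; pin-transfer compounds (DMSO); incubate 18 h, 37 C; add One-Glo; 30 min RT; read luminescence.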
Experiment [10] is described as follows: qHTS assay to identify small molecule antagonists of the estrogen related receptor (ERR) signaling pathway from Tox21 library - cell viability counter screen (AID 1224834). Note: nearly all actives have a fitted effect of over 30% in size. Note: potency is the fitted concentration of half-maximal effect. Put shortly: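 ERR reporter cells, 2,000 per well, rested 6 h, then exposed to compound in DMSO for 17.5 hours at 37 C. Viability read as fluorescence after 30 min with CellTiter-Fluor.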

Experiment [11] addresses Luciferin 4-monooxygenase (Photinus pyralis) (UniProt P08659). The experiment can be described thus: qHTS assay to identify small molecule inhibitors of firefly luciferase (AID 1224835). Note: nearly all actives have a fitted effect of over 25% in size. A digest of the protocol: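 Quantitative HTS format; KM concentrations of both substrates. Purified P. pyralis FLuc activity quantified from luminescence images.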
Experiment [12] can be described thus: qHTS assay to identify small molecule agonists of the constitutive androstane receptor (CAR) signaling pathway - cell viability counter screen (AID 1224836). Note: nearly all actives have a fitted effect of over 45% in size. Note: potency is the fitted concentration of half-maximal effect. A digest of the protocol: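 Cell viability multiplexed with the CAR agonist screen: CellTiter-Fluor fluorescence after 23 hr at 37 C. HepG2-CYP2B6-hCAR cells got compounds at 15 concentrations with PK11195 at 0.75 uM final.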

Experiment [13] addresses Nuclear receptor subfamily 1 group I member 3 (Homo sapiens) (UniProt Q14994). The experiment is described as follows: qHTS assay to identify small molecule antagonists of the constitutive androstane receptor (CAR) signaling pathway (AID 1224838). Note: nearly all actives have a fitted effect of over 40% in size. Note: potency is the fitted concentration of half-maximal effect. A digest of the protocol:
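HepG2 cells stably carrying hCAR and a CYP2B6-2.2kb luciferase reporter, seeded 4 hrs before compound (15 concentrations). Stimulated with 50 nM CITCO for 24 hr at 37 C. ONE-Glo luminescence read after 30 min at room temperature.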

Experiment [14] has the same target. The experiment can be described thus: qHTS assay to identify small molecule agonists of the constitutive androstane receptor (CAR) signaling pathway (AID 1224839). Note: nearly all actives have a fitted effect of over 15% in size. Note: potency is the fitted concentration of half-maximal effect. Put shortly:
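Luminescent ONE-Glo read-out after 24 hr, 37 C exposure of double-stable HepG2-CYP2B6-hCAR reporter cells to a 15-point compound series, in the presence of 0.75 uM PK11195 (final).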

Experiment [15] can be described thus: qHTS assay to identify small molecule antagonists of the estrogen related receptor signaling pathway with the pleiotropic PPARgamma coactivator (PGC) from Tox21 10K library (AID 1224841; call rule not given here). Put shortly:
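PGC/ERR cell line, 2,000 cells/well, pre-incubated 6 hours at 37 C, then exposed to compounds for 18 hours at 37 C; luciferase read with One-Glo luminescence after 30 min at room temperature.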

Experiment [16] is described as follows: qHTS assay to identify small molecule agonists of the estrogen related receptor signaling pathway with the pleiotropic PPARgamma coactivator (PGC) from Tox21 10K library (AID 1224842). Note: nearly all actives have a fitted effect of over 15% in size. Put shortly:
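PGC/ERR reporter cells (NTP line) were seeded 2,000 per well, rested 6 h at 37 C/5% CO2, then pin-dosed with compounds in DMSO for 18 h at 37 C; luciferase read by One-Glo luminescence after 30 min at room temperature.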

Experiment [17] addresses Thyrotropin receptor (Homo sapiens) (UniProt P16473). The experiment can be described thus: qHTS assay to identify small molecule agonists of the thyroid stimulating hormone receptor (TSHR) signaling pathway (AID 1224843; calls by dose curve; note: nearly all actives have a fitted effect of over 45% in size). A digest of the protocol:
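Cell line HEK293 with TSHR; density 800/well. Exposure 30 min RT. Readout HTRF cAMP (cAMP-d2/anti-cAMP-cryptate), 1 h RT before reading.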

Experiment [18] can be described thus: qHTS assay to identify small molecule agonists of the retinoic acid receptor (RAR) signaling pathway (AID 1159553). The conditions noted are these: C3RL4 RARE luciferase reporter, agonist, 6 h; activation: at 73.3 µM (top of the series) unless noted. A digest of the protocol: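 C3RL4 RARE-luciferase cells were seeded at 1,000/well and grown overnight at 37 C, then exposed to compounds for 6 hr at 37 C, 5% CO2. Luciferase reagent was added and luminescence was read after 30 min at room temperature.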

A short description of experiment [19]: qHTS assay to identify small molecule antagonists of the constitutive androstane receptor (CAR) signaling pathway - cell viability counter screen (AID 1224837). Note: nearly all actives have a fitted effect of over 45% in size. A digest of the protocol: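 HepG2 cells stably carrying hCAR and CYP2B6-2.2kb reporter, stimulated with 50 nM CITCO and compounds at 15 concentrations for 23 h at 37 C. Viability measured by CellTiter-Fluor fluorescence.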

Experiment [20] is described as follows: qHTS assay to identify small molecule antagonists of the estrogen related receptor signaling pathway with the pleiotropic PPARgamma coactivator (PGC) from Tox21 10K library - cell viability counter screen (AID 1224840; active = well fitted cell-killing curve with a large enough effect in the repeat runs, not every such curve was filed as active; note: nearly all actives have a fitted effect of over 40% in size). A digest of the protocol: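 PGC/ERR cells (2,000/well) plated 6 h, then compound-treated for 17.5 h at 37 C. Viability measured by CellTiter-Fluor fluorescence after 30 min at 37 C, multiplexed with the pathway assay.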

Eight compounds from PubChem BioAssay (Tox21) can be followed below.

Where “and” joins values, the source holds several entries; their conditions need not be identical. Identical values can stand only once. Records with an inconclusive call do not appear. Some structures have more than one record in an assay (separate samples or runs), and their calls can disagree. Calls of active or inactive are those of the source. Unless noted, calls come from the whole dose curve; as a rule, active = well fitted curve in the direction sought with a large enough effect in the repeat runs; inconclusive = weak or mixed curves; inactive = no such curve, though single readings can be large; an effect the other way counts as inactive or inconclusive.

Sequence of Thyrotropin receptor (Homo sapiens) (P16473 whole entry, looked up): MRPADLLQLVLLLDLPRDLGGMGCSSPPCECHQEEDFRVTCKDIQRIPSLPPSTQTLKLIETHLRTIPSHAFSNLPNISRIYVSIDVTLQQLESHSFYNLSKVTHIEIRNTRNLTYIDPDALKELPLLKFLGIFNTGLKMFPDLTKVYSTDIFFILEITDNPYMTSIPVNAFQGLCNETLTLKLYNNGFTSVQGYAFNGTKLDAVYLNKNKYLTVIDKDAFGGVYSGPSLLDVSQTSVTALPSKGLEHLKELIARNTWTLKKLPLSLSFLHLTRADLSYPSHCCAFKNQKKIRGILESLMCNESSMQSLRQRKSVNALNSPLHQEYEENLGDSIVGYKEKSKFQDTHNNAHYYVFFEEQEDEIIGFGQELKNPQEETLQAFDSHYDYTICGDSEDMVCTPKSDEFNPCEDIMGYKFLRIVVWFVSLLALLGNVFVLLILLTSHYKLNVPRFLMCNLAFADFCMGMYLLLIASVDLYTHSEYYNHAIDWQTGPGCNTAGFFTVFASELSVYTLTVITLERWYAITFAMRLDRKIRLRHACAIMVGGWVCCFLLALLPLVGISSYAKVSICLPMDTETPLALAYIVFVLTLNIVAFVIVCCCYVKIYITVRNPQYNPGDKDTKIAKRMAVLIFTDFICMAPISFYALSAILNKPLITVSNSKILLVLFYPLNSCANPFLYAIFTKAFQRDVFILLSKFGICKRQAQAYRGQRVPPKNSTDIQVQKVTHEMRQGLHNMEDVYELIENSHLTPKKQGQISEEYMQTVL
Sequence of Luciferin 4-monooxygenase (Photinus pyralis) (P08659 whole entry, looked up): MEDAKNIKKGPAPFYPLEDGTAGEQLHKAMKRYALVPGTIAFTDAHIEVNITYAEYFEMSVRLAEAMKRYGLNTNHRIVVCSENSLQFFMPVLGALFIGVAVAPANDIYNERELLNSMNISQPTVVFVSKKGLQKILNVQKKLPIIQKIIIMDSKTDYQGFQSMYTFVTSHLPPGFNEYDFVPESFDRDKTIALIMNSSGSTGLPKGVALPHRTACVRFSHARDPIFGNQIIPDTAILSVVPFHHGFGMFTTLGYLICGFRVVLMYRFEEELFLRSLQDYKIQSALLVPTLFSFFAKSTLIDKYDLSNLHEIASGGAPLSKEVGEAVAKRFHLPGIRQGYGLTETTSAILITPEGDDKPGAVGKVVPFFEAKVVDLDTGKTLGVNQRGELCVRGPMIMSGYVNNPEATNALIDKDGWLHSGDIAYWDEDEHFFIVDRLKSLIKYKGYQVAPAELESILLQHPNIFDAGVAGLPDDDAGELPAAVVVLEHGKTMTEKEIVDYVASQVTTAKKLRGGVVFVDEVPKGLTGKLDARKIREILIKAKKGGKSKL
Sequence of Nuclear receptor subfamily 1 group I member 3 (Homo sapiens) (Q14994 whole entry, looked up): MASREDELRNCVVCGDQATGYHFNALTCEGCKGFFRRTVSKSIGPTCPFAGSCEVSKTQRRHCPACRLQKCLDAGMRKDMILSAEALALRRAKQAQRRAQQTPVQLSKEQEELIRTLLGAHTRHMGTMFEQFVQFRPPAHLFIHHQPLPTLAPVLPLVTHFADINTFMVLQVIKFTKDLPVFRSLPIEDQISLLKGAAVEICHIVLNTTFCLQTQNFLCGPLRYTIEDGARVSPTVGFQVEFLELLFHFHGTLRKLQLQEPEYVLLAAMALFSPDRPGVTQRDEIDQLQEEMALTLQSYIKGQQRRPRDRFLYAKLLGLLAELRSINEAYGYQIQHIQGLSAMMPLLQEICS

On to `CC(CN1c2ccccc2Sc2ccccc21)N(C)C` (centres undefined), for which the Potency in experiment [1] is 55.5 µM (active) and inactive; in [3] it was 27.6 µM (active) and 48.6 µM (active) and 26.6 µM (active); in experiment [10], 69.3 µM (active) and 61.1 µM (active); in experiment [12], 54.5 µM (active). In addition, the Potency entry in [2], in [5], in [7], in experiment [8], in [11] and in experiment [13] was “inactive” each time. Further, the Potency entry in experiment [14], in [15], in experiment [16] and in [17] was “inactive” in each case. The outcome in experiment [4], in experiment [6] and in [9] was inactive.
In the case of `O=C(O)C1=NN(c2ccc(S(=O)(=O)O)cc2)C(=O)C1`, the Potency entry in [1], in experiment [2], in experiment [3], in experiment [18], in [10] and in experiment [11] was “inactive” in each case. The Potency result in experiment [12], in experiment [19], in experiment [20] and in experiment [17] was “inactive” throughout.
In the case of `N[C@@H](Cc1cc(I)c(Oc2ccc(O)c(I)c2)c(I)c1)C(=O)O`, the Potency result in experiment [1], in experiment [2], in experiment [10], in experiment [11], in [12] and in experiment [19] was “inactive” throughout. Moreover, the Potency entry in experiment [20] and in [17] was “inactive” each time. For the same compound, the Potency result in [14] is “inactive and 56.7 µM (active)”.
With `CN=C(NC#N)NCCSCc1nc[nH]c1C`, the Potency entry in experiment [1], in [3], in [18], in experiment [5], in [7] and in experiment [8] was “inactive” in each case. In addition, the Potency result in [10], in [11], in experiment [12], in [19], in [13] and in experiment [14] was “inactive” in each case. Further, the Potency result in experiment [20], in experiment [15], in experiment [16] and in experiment [17] was “inactive” in each case. The outcome in experiment [4], in experiment [6] and in experiment [9] was inactive.
Turning to `NC(=O)c1ncn([C@@H]2O[C@H](CO)[C@@H](O)[C@H]2O)n1`, the Potency result in experiment [1], in [2], in experiment [8], in experiment [10], in [11] and in experiment [12] was “inactive” throughout. Moreover, the Potency result in [19], in [14] and in experiment [20] was “inactive” throughout. The outcome in experiment [4] was inactive. The Potency in experiment [13] was 7.23 µM (active).
As for `CC(=O)OC[C@H]1O[C@@](COC(C)=O)(O[C@H]2O[C@H](COC(C)=O)[C@@H](OC(C)=O)[C@H](OC(C)=O)[C@H]2OC(C)=O)[C@@H](OC(C)=O)[C@@H]1OC(C)=O`, the Potency result in experiment [1], in experiment [2], in experiment [3], in experiment [18], in experiment [10] and in [11] was “inactive” each time. The Potency entry in experiment [12], in experiment [19], in experiment [20] and in experiment [17] was “inactive” each time.
In the case of `COc1c2ccoc2cc2oc(=O)ccc12`, the Potency entry in [1], in experiment [2], in experiment [3], in experiment [18], in [10] and in experiment [11] was “inactive” each time. Moreover, the Potency result in [12], in experiment [19], in experiment [13], in experiment [20] and in experiment [17] was “inactive” throughout.
Take `CCCOCC(C)O` (centres undefined): the Potency entry in experiment [1], in [2], in experiment [3], in experiment [18], in experiment [10] and in experiment [11] was “inactive” throughout. The Potency result in experiment [12], in experiment [19], in [20], in [15], in experiment [16] and in experiment [17] was “inactive” in each case.
